# Source: PubChem (National Center for Advancing Translational Sciences (NCATS))
# HepG2 viability: counter-screen for TGF-b inhibitors: cytotoxicity in HepG2 cells; HepG2 CAGA-GFP viability, ATP luminescence, 18 h; Potency, µM (highest dose often 46.1 µM), actives largely listed as cytotoxic; 0.76% of 410,000 active; AID 588856
#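 CellTiter-Glo luminescence gave cytotoxicity after 18 hours at 37 degrees C. The cells were HepG2 CAGA-GFP in 1% FBS DMEM, stimulated with 500 pg/mL TGF-beta after compound addition. %Activity was normalised to no-cell wells (complete cell-killing) and DMSO (no toxicity), and curves were fitted and classified.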
# Nrf2 block: inhibitors of Nrf2 signaling | Potency, µM (top dose mostly 46 µM), actives largely listed as inhibitors | 2.1% of 360,000 active | A549 ARE-Fluc reporter, luciferase luminescence, 18-24 h; note: nearly all actives have a fitted effect of over 60% in size
#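 Nrf2 activity is the BugLite luminescence, read 15 min after reagent at room temperature, following CellTiter-Fluor cytotoxicity readout (30 min, 37C). Compound titrations were applied for 18-24 h to 5000 A549 ARE_Fluc cells/well in 5% FBS OPTI-MEM.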
# Nrf2 ARE act: activators of Nrf2 (ARE) signaling | AREc32 ARE-luciferase reporter (MCF7-derived line), luminescence, 24 h | Potency, µM (doses to about 46.1 µM), hits mostly activators | 0.31% of 410,000 active | AID 624171; note: nearly all actives have a fitted effect of over 65% in size
#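 Luminescent ARE reporter assay in AREc32_Fluc cells: overnight plating at 37 deg C, 24 hr compound incubation, Steady-Glo added, 30 min RT before reading.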
# TGFb inhibitor: TGF-b pathway inhibition. 1.2% of 410,000 active. AID 588855. Potency, µM (series often up to 46.1 µM), most hits filed as inhibitors. HepG2 CAGA-GFP TGF-b/SMAD3 reporter, GFP fluorescence, 18 h; TGF-beta stimulated, 500 pg/mL final; note: nearly all actives have a fitted effect of over 65% in size
#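 Read-out: total well GFP (ex488/em500-530) summed from mean per-cell fluorescence. Cells: HEPG2 CAGA-GFP, 1% FBS DMEM, 18 h at 37 degrees C with 500 pg/mL final TGF-beta. Unstimulated wells served as the full-inhibition control; stimulated DMSO wells = 0%.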
# A549 tox: kills or reduces viability of A549 cells in Nrf2 counter-screen; A549 ARE-Fluc cells, CellTiter-Fluor viability, 18-24 h; 0.16% of 390,000 active; Potency, µM (highest dose often 46 µM), actives largely listed as inhibitors
#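 Cytotoxicity counterscreen: CellTiter-Fluor fluorescence was measured in A549 ARE_Fluc cells after 18-24 h of compound exposure in a concentration series. The subsequent BugLite luminescent read reports ARE-luciferase activity.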
# Hits are given with their value; - = inactive; ? = inconclusive; . = no result shown; ! = not confirmed by another sample; [ ] = dose if it differs, or a comment. Most compounds without a hit are left out; they make up all but 3.6% or so of the library. Calls come from the whole dose curve; as a rule, active = well fitted curve in the direction sought with a large enough effect; inconclusive = small, poorly fitted or top-dose-only effect, or another doubt; inactive = no such curve, though single readings can be large; an effect the other way counts as inactive or inconclusive.
SMILES,HepG2 viability,Nrf2 block,Nrf2 ARE act,TGFb inhibitor,A549 tox
Cc1cc(C)c(C)c(S(=O)(=O)NCc2ccncc2)c1C,-,13µM,-,-,-
c1coc(-c2nc3ccccc3nc2-c2ccco2)c1,-,-,10µM,-,-
CCOC(=O)c1ccc(N2C(=O)c3[nH]nc(-c4ccc(C)cc4)c3C2c2ccc(O)cc2)cc1 (configuration not stated),-,21µM,-,?,-
Cc1cc2c(cc1C)CSC(c1ccccc1O)SC2,-,-,-,16µM,-
CCOc1ccc(N2C(=O)c3n[nH]c(-c4cccs4)c3C2c2cccc(F)c2)cc1 (configuration not stated),11µM,?,-,?,-
O=C(CCN1CCc2ccccc2C1)c1ccc2c(c1)OCCO2,7.1µM,-,-,?,.
COc1cccc(CN2c3ccccc3-c3nc(SCC(=O)Nc4ccccc4Cl)ncc3S2(=O)=O)c1,-,-,-,-,-
Cn1cc(CCNC(=O)c2ccc3nc(Cc4ccccc4F)oc3c2)cn1,-,?,-,-,-
COc1ccc(CN(C)C(=O)Cn2cnc3c(NCc4ccccc4)ncnc32)cc1OC,-,?,-,-,-
CCCCN(CC(O)COc1cccc(C)c1)CC(O)COc1cccc(C)c1 (configuration not stated),-,?,-,15.8µM,?
CCOC(=O)/C=C1\NC(=O)C(C)S1 (configuration not stated),-,-,-,-,.
CC1CCN(S(=O)(=O)c2ccc(C(=O)Nc3nnc(C4=COCCO4)o3)cc2)CC1,-,?,-,-,-
Cc1ccc(CNC(=O)c2cc(S(=O)(=O)N3CCCCC3)ccc2N2CCOCC2)cc1,-,20.6µM,-,-,?
CCN(CC(=O)NCc1ccc(F)cc1)CC(O)COCc1cccc(OC)c1 (configuration not stated),-,-,-,13µM,-
Clc1ccc(/C=C/c2nc3ccccc3[nH]2)cc1,11.2µM,?,-,-,-
O=C(COc1ccc2ccccc2c1)Nc1ccc(Cc2ccncc2)cc1,-,15µM,-,?,-
CCn1c(SCC(=O)Nc2nonc2C)nnc1-c1ccco1,-,-,-,-,-
O=C(O)C(Cc1ccccc1)Nc1ccc([N+](=O)[O-])cc1[N+](=O)[O-] (configuration not stated),-,-,-,-,-
COc1ccc(-c2ccccc2[C@H]2[C@@H]3C=CC[C@@H](C)[C@@H]3C(=O)N2Cc2ccccc2)cc1,-,18.4µM,-,?,?
COc1ccc(/C=C/C(=O)O)cc1S(=O)(=O)NCc1ccco1,-,-,-,-,-
COc1cc(O)cc(/C=C/c2ccccc2)c1,-,-,-,-,-
Cc1ccc(C)c(N2CCN(C(=O)CCS(=O)(=O)c3ccc4c(c3)CCN4C(=O)C3CC3)CC2)c1,-,25.9µM,-,-,-
COc1cccc(C(=O)C(C#N)=C(SC)SC)c1,10µM,?,-,?,-
C/C(=N\NC(=O)c1nn(C)cc1Br)c1cccc(NC(=O)C(C)(C)C)c1,-,-,-,-,-
COc1ccc(C2=NS(=O)(=O)N(C)C(C(=O)N3CCc4ccccc4C3)=C2)cc1OC,-,14.6µM,-,-,-
SMILES,HepG2 viability,Nrf2 block,Nrf2 ARE act,TGFb inhibitor,A549 tox
CCc1ccc(C2c3[nH]c4ccccc4c3CCN2C(=O)CN2CCN(CC)CC2)cc1 (configuration not stated),13µM,-,-,?,-
COc1ccccc1CN1CCC(CNC(=O)c2cnn(-c3ccc(Cl)cc3)c2C2CCN(C(=O)OC(C)(C)C)CC2)CC1,-,?,-,10µM,?
O=C(CC1(O)C(=O)N(CCc2ccccc2)c2ccc(Br)cc21)c1ccccc1 (configuration not stated),-,-,-,?,-
COc1ccccc1NC(=O)C(=O)NCCC1CCCCN1S(=O)(=O)c1ccccc1 (configuration not stated),-,?,-,-,-
O=C(C1=C[C@@H](c2csc3ccccc23)C[C@@H](OCc2ccc(CO)cc2)O1)N1CCN(Cc2ccccc2)CC1,-,16.4µM,-,?,-
O=C(NCCC1CCCCN1S(=O)(=O)c1ccc(F)cc1)C(=O)NCc1ccncc1 (configuration not stated),-,12µM,-,-,-
N#Cc1ccccc1OCC(=O)NCC1(N2CCCCC2)CCCCC1,-,-,-,-,-
